# Laboratory results reported in PubChem BioAssay (Tox21).
# Records with an inconclusive call do not appear. A call without a number means that no potency is given here. The source made the active and inactive calls. Unless noted, calls follow the shape of the full dose curve.
# Tests used:
# [1] = qHTS assay for small molecule agonists of the p53 signaling pathway (AID 651631); also: nearly all actives have a fitted effect of over 15% in size; also: potency is read from the fitted curve at half-maximal effect
# Outline: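 Beta-lactamase reporter activity under p53 response elements was quantified in HCT-116 cells by FRET fluorescence, following 16 h incubation with test compounds at 37 °C and 2 h substrate development at room temperature.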
# [2] = target: Glucocorticoid receptor (Homo sapiens) (UniProt P04150); assay: qHTS assay to identify small molecule agonists of the glucocorticoid receptor (GR) signaling pathway (AID 720691; active = well fitted activation curve with a large enough effect in the signal ratio in the repeat runs, not every such curve was filed as active; the % refers to the signal ratio)
# Glucocorticoid receptor (Homo sapiens), sequence (P04150 whole entry, looked up): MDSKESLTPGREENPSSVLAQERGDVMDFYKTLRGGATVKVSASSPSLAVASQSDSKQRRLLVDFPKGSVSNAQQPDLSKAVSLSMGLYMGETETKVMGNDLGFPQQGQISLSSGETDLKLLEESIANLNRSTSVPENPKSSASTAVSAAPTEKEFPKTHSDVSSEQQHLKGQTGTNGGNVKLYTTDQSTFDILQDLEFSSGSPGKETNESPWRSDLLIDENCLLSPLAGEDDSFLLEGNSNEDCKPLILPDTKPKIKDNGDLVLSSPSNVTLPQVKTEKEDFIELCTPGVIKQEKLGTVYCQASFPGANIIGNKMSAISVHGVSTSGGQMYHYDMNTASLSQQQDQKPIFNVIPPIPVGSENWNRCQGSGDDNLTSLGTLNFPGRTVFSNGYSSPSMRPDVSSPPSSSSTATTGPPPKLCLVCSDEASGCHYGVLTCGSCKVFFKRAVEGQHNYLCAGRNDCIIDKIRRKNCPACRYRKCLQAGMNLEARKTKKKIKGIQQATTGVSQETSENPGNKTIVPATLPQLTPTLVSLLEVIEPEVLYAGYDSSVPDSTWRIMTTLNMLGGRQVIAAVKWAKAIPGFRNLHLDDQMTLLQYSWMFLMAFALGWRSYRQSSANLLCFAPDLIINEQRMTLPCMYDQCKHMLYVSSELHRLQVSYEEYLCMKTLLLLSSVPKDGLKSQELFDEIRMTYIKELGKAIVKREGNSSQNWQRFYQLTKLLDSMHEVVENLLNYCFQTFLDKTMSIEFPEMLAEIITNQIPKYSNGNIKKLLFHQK
# Outline: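 A HeLa cervical cancer line expressing GR and a glucocorticoid response element-driven beta-lactamase gene is treated with compounds for 18 h; LiveBLAzer B/G FRET substrate is then applied and fluorescence read.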
# [3] = target: Glucocorticoid receptor (Homo sapiens) (UniProt P04150); assay: qHTS assay to identify small molecule antagonists of the glucocorticoid receptor (GR) signaling pathway (AID 720692; active = well fitted inhibition curve with a large enough effect in the signal ratio in the repeat runs, not every such curve was filed as active; the % refers to the signal ratio; also: potency is read from the fitted curve at half-maximal effect)
# Outline: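 GRE-bla HeLa line, dex-stimulated (5 nM final). Compound exposure 18 h, 37 C. Beta-lactamase FRET read after 2 h RT substrate.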
# [4] = qHTS assay to identify small molecule antagonists of the estrogen receptor alpha (ER-alpha) signaling pathway using the BG1 cell line (AID 743080);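 also: BG1 cells stimulated with 17beta-estradiol alongside compound; series mostly up to about 70 µM; nearly all actives have a fitted effect of over 25% in size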
# Outline: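 Readout is ONE-Glo luminescence, taken 30 min at room temperature after reagent addition, preceded by a CellTiter-Fluor viability read; BG1-Luc-4E2 cells had received compound and 17beta-estradiol for 21.5 h at 37 C.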
# [5] = target: Androgen receptor (Homo sapiens) (UniProt P10275); assay: qHTS assay to identify small molecule agonists of the androgen receptor (AR) signaling pathway using the MDA cell line (AID 743040; active = well fitted curve in the direction sought with a large enough effect in the repeat runs; an effect the other way counts as inactive or inconclusive; also: nearly all actives have a fitted effect of over 20% in size; also: potency is read from the fitted curve at half-maximal effect)
# Androgen receptor (Homo sapiens), sequence (P10275 whole entry, looked up): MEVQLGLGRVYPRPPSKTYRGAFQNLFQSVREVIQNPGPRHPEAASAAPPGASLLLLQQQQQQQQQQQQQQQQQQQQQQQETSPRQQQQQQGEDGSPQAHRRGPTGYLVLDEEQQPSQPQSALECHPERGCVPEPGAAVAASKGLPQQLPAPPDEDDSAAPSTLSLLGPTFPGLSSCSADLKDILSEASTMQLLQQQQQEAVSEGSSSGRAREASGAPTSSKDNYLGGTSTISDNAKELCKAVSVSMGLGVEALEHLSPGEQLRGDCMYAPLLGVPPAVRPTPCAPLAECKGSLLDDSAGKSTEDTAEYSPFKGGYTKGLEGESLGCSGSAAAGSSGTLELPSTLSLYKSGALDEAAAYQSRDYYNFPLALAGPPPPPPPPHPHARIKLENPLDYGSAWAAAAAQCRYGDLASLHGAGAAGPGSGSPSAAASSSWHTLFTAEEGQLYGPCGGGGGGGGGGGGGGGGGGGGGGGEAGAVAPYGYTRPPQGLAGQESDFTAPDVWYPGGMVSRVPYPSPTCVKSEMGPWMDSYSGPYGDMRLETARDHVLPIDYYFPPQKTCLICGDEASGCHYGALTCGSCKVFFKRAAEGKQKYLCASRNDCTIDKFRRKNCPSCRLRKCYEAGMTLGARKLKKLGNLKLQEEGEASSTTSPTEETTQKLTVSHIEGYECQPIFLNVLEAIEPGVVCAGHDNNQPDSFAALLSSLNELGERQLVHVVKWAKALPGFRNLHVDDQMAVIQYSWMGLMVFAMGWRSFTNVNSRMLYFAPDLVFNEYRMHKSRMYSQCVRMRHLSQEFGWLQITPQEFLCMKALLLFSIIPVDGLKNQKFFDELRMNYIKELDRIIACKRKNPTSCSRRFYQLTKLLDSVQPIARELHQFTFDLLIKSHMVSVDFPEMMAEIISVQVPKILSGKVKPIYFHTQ
# Outline: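 Testing was done with the MDA-kb2 AR-luc line, a human breast carcinoma stably transfected with MMTV-luciferase containing AR and GR response elements. Cells were exposed 16 h at 37C before ONE-Glo luminescence detection.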
# [6] = target: Androgen receptor (Homo sapiens) (UniProt P10275); assay: qHTS assay to identify small molecule antagonists of the androgen receptor (AR) signaling pathway using the MDA cell line (AID 743042; active = well fitted curve in the direction sought with a large enough effect in the repeat runs; an effect the other way counts as inactive or inconclusive; also: nearly all actives have a fitted effect of over 55% in size)
# Outline: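 MDA-kb2 breast carcinoma cells carrying MMTV-luciferase (AR/GR responsive) were co-treated with compounds and the agonist R1881 for 16 h at 37C. Inhibition read as ONE-Glo luminescence; CellTiter-Fluor fluorescence measured in parallel for cytotoxicity.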
# [7] = target: Androgen receptor (Homo sapiens) (UniProt P10275); assay: qHTS assay to identify small molecule agonists of the androgen receptor (AR) signaling pathway (AID 743036; active = well fitted activation curve with a large enough effect in the signal ratio in the repeat runs, with a control signal flat, not every such curve was filed as active; the % refers to the signal ratio; also: potency is read from the fitted curve at half-maximal effect)
# Outline: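 Following a 4 h settling period, AR-UAS-bla HEK293 cells were dosed with compounds for 16 h at 37C. A 2 h room-temperature incubation with LiveBLAzer B/G FRET substrate preceded the fluorescence measurement.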
smiles,measurement,setting,value
O=C(C[C@@H]1NCCC[C@H]1O)Cn1cnc2cc(Br)c(Cl)cc2c1=O,Potency,[1],inactive
same,Potency,[2],inactive
same,Potency,[3],inactive
same,Potency,[4],inactive
C/C(=C\c1csc(C)n1)[C@@H]1C[C@@H]2O[C@]2(C)CCC[C@H](C)[C@H](O)[C@@H](C)C(=O)C(C)(C)[C@@H](O)CC(=O)O1,Potency,[5],inactive
same,Potency,[6],inactive
CCN1C[C@]2(COC)[C@H](O)C[C@H](OC)[C@@]34[C@@H]5C[C@@]6(O)[C@H](OC(=O)c7ccccc7)[C@@H]5[C@@](OC(C)=O)([C@@H]([C@H](OC)[C@H]23)[C@@H]14)[C@@H](O)[C@@H]6OC,Potency,[1],inactive
same,Potency,[4],inactive
CC(C)CCC(=O)O[C@H]1CC[C@H]2[C@@H]3CCC4=CC(=O)CC[C@]4(C)[C@H]3CC[C@]12C,Potency,[2],inactive
same,Potency,[3],6.01 µM (active)
same,Potency,[7],0.0107 µM (active)
same,Potency,[5],0.0042 µM (active)
same,Potency,[6],inactive
same,Potency,[4],inactive
CC(N)Cc1ccc(O)cc1 (stereo unspecified),Potency,[1],inactive
same,Potency,[2],inactive
same,Potency,[3],inactive
same,Potency,[4],inactive
CCCC(=O)OC(C(Cl)(Cl)Cl)P(=O)(OC)OC (stereo unspecified),Potency,[2],inactive
same,Potency,[7],inactive
same,Potency,[5],33.5 µM (active)
same,Potency,[6],inactive
CCCC(C)(COC(N)=O)COC(=O)NC1CC1 (stereo unspecified),Potency,[2],inactive
same,Potency,[3],inactive
same,Potency,[4],inactive
CC(=O)OCC(=O)[C@H]1CC[C@H]2[C@@H]3CC[C@H]4C[C@H](O)CC[C@]4(C)[C@H]3C(=O)C[C@]12C,Potency,[1],inactive
same,Potency,[3],inactive
same,Potency,[4],inactive
Clc1ccc2c(c1)C(c1ccccc1)=NCc1nncn1-2,Potency,[1],inactive
same,Potency,[3],inactive
same,Potency,[7],inactive
same,Potency,[5],inactive
same,Potency,[6],inactive
same,Potency,[4],inactive
C[C@]12CC[C@H](OS(=O)(=O)O)CC1=CC[C@@H]1[C@@H]2CC[C@]2(C)C(=O)CC[C@@H]12,Potency,[1],inactive
same,Potency,[2],inactive
same,Potency,[5],21.1 µM (active)
same,Potency,[6],inactive
same,Potency,[4],inactive
CCC1C(C)=NN=C(c2ccc(OC)c(OC)c2)c2cc(OC)c(OC)cc21 (stereo unspecified),Potency,[1],inactive
same,Potency,[4],inactive
CCC1(c2ccccc2)C(=O)NC(=O)N(C(=O)c2ccccc2)C1=O (stereo unspecified),Potency,[2],inactive
same,Potency,[3],inactive
C[C@]12CCC(=O)C=C1C=C[C@@H]1[C@@H]2CC[C@@]2(C)[C@H]1CC[C@@]2(O)CCC(=O)O,Potency,[3],9.1 µM (active)
same,Potency,[7],3.62 µM (active)
same,Potency,[5],12.7 µM (active)
same,Potency,[6],inactive
CCC/C=C/C=C/C(=O)O[C@H]1/C(=C/C(=O)OC)C[C@H]2C[C@H]([C@@H](C)O)OC(=O)C[C@H](O)C[C@@H]3C[C@H](OC(C)=O)C(C)(C)[C@](O)(C[C@@H]4C/C(=C/C(=O)OC)C[C@H](/C=C/C(C)(C)[C@]1(O)O2)O4)O3,Potency,[3],inactive
same,Potency,[4],inactive
C=CC[C@]1(O)CC[C@H]2[C@@H]3CCC4=CCCC[C@@H]4[C@H]3CC[C@@]21C,Potency,[1],inactive
same,Potency,[2],inactive
same,Potency,[3],7.56 µM (active)
C[N+]1([O-])[C@@H]2CC[C@H]1CC(OC(=O)C(CO)c1ccccc1)C2 (stereo partly specified),Potency,[2],inactive
same,Potency,[3],inactive
same,Potency,[4],inactive
C#CCN1CC(=O)N(COC(=O)C2C(C=C(C)C)C2(C)C)C1=O (stereo unspecified),Potency,[1],inactive
same,Potency,[2],inactive
same,Potency,[3],inactive
same,Potency,[4],inactive
Cc1nnc2n1-c1ccc(Cl)cc1C(c1ccccc1Cl)=NC2,Potency,[1],inactive
same,Potency,[2],inactive
C[N+]1(C)CCCCC1COC(=O)C(O)(c1ccccc1)c1ccccc1 (stereo unspecified),Potency,[2],inactive
same,Potency,[3],inactive
same,Potency,[7],inactive
same,Potency,[5],inactive
same,Potency,[6],inactive
CCN(CC)C(=O)N[C@H]1C[C@@H]2c3cccc4[nH]cc(c34)C[C@H]2N(C)C1,Potency,[1],inactive
same,Potency,[7],inactive
same,Potency,[5],inactive
same,Potency,[6],inactive
CN1CCCC(=C(c2cccs2)c2cccs2)C1,Potency,[7],inactive
same,Potency,[5],inactive
same,Potency,[6],inactive
same,Potency,[4],inactive
CN1[C@H]2CC[C@@H]1[C@@H](C(=O)O)[C@@H](OC(=O)c1ccccc1)C2,Potency,[4],inactive
CCC(=O)O[C@]1(c2ccccc2)CCN(C)C[C@H]1C,Potency,[1],inactive
same,Potency,[7],inactive
same,Potency,[5],inactive
same,Potency,[6],inactive
same,Potency,[4],inactive
N#CC1(N2CCCCC2)CCCCC1,Potency,[2],inactive
same,Potency,[3],inactive
same,Potency,[4],inactive
COC(=O)[C@@H]1[C@H]2CC[C@@H](C[C@H]1OC(=O)c1ccccc1)N2C,Potency,[1],inactive
same,Potency,[7],inactive
same,Potency,[5],inactive
same,Potency,[6],inactive
same,Potency,[4],inactive
NC1=NC(=O)N2CC12 (stereo unspecified),Potency,[4],inactive
COC([CH2][Hg])CNC(=O)c1ccccc1OCC(=O)O (stereo unspecified),Potency,[2],inactive
same,Potency,[3],inactive
same,Potency,[4],inactive
S=C(S)N1CCNCC1,Potency,[2],inactive
same,Potency,[3],inactive
same,Potency,[4],inactive
CCNCC(O)c1cccc(O)c1 (stereo unspecified),Potency,[1],inactive
same,Potency,[3],inactive
same,Potency,[4],inactive
C[C@]12CC[C@H]3[C@@H](CCC4=C(Cl)C(=O)CC[C@@]43C)[C@@H]1CC[C@@H]2O,Potency,[1],inactive
same,Potency,[7],0.003 µM (active)
same,Potency,[5],0.0019 µM (active)
same,Potency,[6],inactive
CCCCCCC(=O)O[C@H]1CC[C@H]2[C@@H]3CC[C@H]4CC(=O)C=C(C)[C@]4(C)[C@H]3CC[C@]12C,Potency,[2],inactive
same,Potency,[4],inactive
COc1cc([C@@H]2c3cc4c(cc3[C@@H](O)[C@H]3COC(=O)[C@H]23)OCO4)cc(OC)c1O,Potency,[1],0.168 µM (active)
same,Potency,[2],inactive
